# Reference: publication PMC5540273 (PLoS ONE, 2017)
# Test system: ACVR2B
# Settings: concentration: 1 μM, replicates: in singlicate; n = 1
# 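Further: KINOMEscan kinase panel screen.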
row,Compound,%Inh
1,COc1ccc(NC(=O)c2ccoc2)cc1-c1ccc(C(=O)NCC2CC2)cc1 [GW810437],17%
2,CC(=O)Nc1cn2nc(Oc3cccc(NC(=O)c4cccc(C(F)(F)F)c4)c3)ccc2n1,31%
3,Cc1ccc(C)c(NC(=O)Nc2ccc(C)c(-c3ccc(C(=O)Nc4ccncc4)cc3)c2)c1 [GSK1398473],3%
4,CN(C)c1ncnc2nc[nH]c12 [SKF-31736],0%
5,Cc1ccc(O)cc1Nc1ccnc2cc(-c3ccc(CN4CCCCC4)o3)ccc12 [GW557777],94.7%
6,Cl.Cl.NCC(NC(=O)c1cc(-c2cccnc2)c(-c2ccnc3[nH]ccc23)s1)c1ccccc1 (stereo not shown) [GSK1323434],0%
7,CC(C)NCC(Cc1ccccc1)NC(=O)c1cc(Br)c(-c2ccnc3[nH]ccc23)s1.Cl.Cl (stereo not shown) [GSK1383281],0%
8,COc1cccc(NC(=O)NCCNc2ccnc(Nc3ccc(F)cc3)n2)c1 [GSK1379879],0%
9,Cc1cc(-c2ccnc(Nc3cccc(C#N)c3)n2)cc(C)c1O [GSK1440913],88%
10,Cc1ccc(O)cc1Nc1ccnc2ccc(C(C)(C)C)cc12 [GW856805],62%
11,O=C(Nc1n[nH]c2nc(-c3ccccc3)ccc12)C1CC1 [SB-708999],37%
12,Cl.Cl.NC(CNC(=O)c1cc(Br)c(-c2ccnc3[nH]ccc23)s1)c1ccccc1 (stereo not shown) [GSK1322949],10%
13,Cn1cc(-c2cnc(N)c3c(-c4ccc5c(c4)CCN5C(=O)Cc4ccccc4)csc23)cn1 [GSK2593074],0%
14,O=C1NC(=O)C(c2ccccc2Cl)=C1Nc1cccc(Cl)c1 [SB-342409],0%
15,COc1ccc(C2=C(Nc3cccc(O)c3)C(=O)NC2=O)cc1 [SB-390766],0%
16,CN(C)CCNS(=O)(=O)c1ccc(-c2ccnc3[nH]ccc23)cc1 [GSK977620],0%
17,CC(C)c1nc(-c2cccc(NS(=O)(=O)c3c(F)cccc3F)c2)c(-c2ccnc(Nc3ccc(N4CCOCC4)nc3)n2)s1.Cl [GSK1723980],81%
18,CCn1cnc2c(NCc3ccccc3)ncnc21 [SKF-96418],0%
19,COC(=O)Nc1nc2cc(Oc3ccc(NC(=O)Nc4cccc(SC)c4)cc3)ccc2[nH]1.Cl [GW697999],0%

row,Compound,%Inh
1,O=C(Nc1n[nH]c2nc(-c3cccc(O)c3)ccc12)C1CC1 [SB-711805],74%
2,CN(c1ccc(F)c(NC(=O)c2cccc(OC(C)(C)C#N)c2Cl)c1)c1ccc2nc(NC(=O)C3CC3)sc2n1,0%
3,Cc1nn2c(=O)cc(N3CCO[C@H](C)C3)nc2n1Cc1cccc(Cl)c1Cl [GSK2373693],0%
4,Cl.O=C(Nc1ccc(Oc2ccc3[nH]c(NC(=O)c4ccco4)nc3c2)cc1)Nc1cc(C(F)(F)F)ccc1F [GW683134],0%
5,N#CC1(c2cccc(C(=O)Nc3cccc(Oc4ccc5nc(NC(=O)C6CC6)sc5n4)c3)c2)CC1,1%
6,COC(=O)Nc1nc2ccc(Oc3ccc(CC(=O)Nc4cc(C(F)(F)F)ccc4F)cc3)cc2[nH]1 [GW680903],0%
7,O=C(Nc1n[nH]c2nc(-c3ccccc3O)ccc12)C1CC1 [SB-711880],0%
8,CNc1nccc(-c2ccc3c(N)n[nH]c3c2)n1 [GSK2206003],67%
9,O=C(Nc1n[nH]c2cc(-c3cccs3)ccc12)C1CC1 [SB-731284],17%
10,CC(C)(C)c1ccc(C(=O)Nc2cn3cc(-n4ccnc4)ccc3n2)cc1,8%
11,Cc1ccc(Nc2ccnc(Nc3ccc(C)c(F)c3)n2)cc1O.Cl [GW582868],92.9%
12,Fc1cc(Cl)ccc1Nc1ccnc2cc(-c3ccc(CN4CCOCC4)o3)ccc12 [GW560109],88%
13,Nc1cccc(-c2ccc3c(N)n[nH]c3c2)c1 [GSK2193613],19%
14,Nc1ncnc2scc(-c3ccc(NC(=O)Cc4cc(F)ccc4F)cc3)c12.O=C(O)C(F)(F)F [SB-731254-M],1%
15,COc1cccc(-c2nc(-c3ccccc3)[nH]c2-c2ccncc2)c1 [SB-610250],0%
16,Cc1cccc(Nc2nc(NCCN)ncc2C(N)=O)c1 [GSK1292139],0%
17,CN1CCN(Cc2ccc(NC(=O)Nc3ccc(N(C)c4ccnc(Nc5ccc(CS(C)(=O)=O)cc5)n4)cc3)cc2)CC1.Cl [GW827654],38%
18,CN(c1ccc(NC(=O)Nc2cccc(Cl)c2)cc1)c1ccnc(N)n1.Cl [GW830707],0%
